For 20 molecules, growth inhibition, inhibition and outcome results are on record in PubChem BioAssay.

A short description of assay [1]: antimalarial activity against Dd2 strain (AID 2302;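 active means growth inhibition above 50% at the single 2 µM test dose, taken to imply half-maximal potency below 2 µM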;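 further: 0% = DMSO untreated growth and 100% = chloroquine plus artemisinin killed control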). Particulars: P. falciparum Dd2 in RBCs, LDH growth readout, 72 h; at 2 µM; stronger effect = higher value.
Assay [2] is described as follows: HepG2 cytotoxicity, primary screen, cytotoxicity control for P. falciparum antimalarial project, cell-based, ATP luminescence (AID 2303;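 active means inhibition above 50%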;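 further: 0% = DMSO wells and 100% = digitonin-killed cells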). Particulars: HepG2 viability, 24-48 h, at 10 µM, stronger effect = higher value.
In assay [3] the target is L-lactate dehydrogenase (Plasmodium falciparum (isolate CDC / Honduras)) (UniProt Q27743). The assay is described as follows: PfLDH activity inhibition – cell lysate, 3D7 strain, counter-screen for P. falciparum growth inhibition project (AID 2304).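 Further: 0% = vehicle and 100% = reference inhibitor.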 Particulars: P. falciparum 3D7 crude extract, LDH APAD/NBT absorbance; at 2 µM; stronger effect = higher value.
Chain of L-lactate dehydrogenase (Plasmodium falciparum (isolate CDC / Honduras)) (Q27743 whole entry, looked up): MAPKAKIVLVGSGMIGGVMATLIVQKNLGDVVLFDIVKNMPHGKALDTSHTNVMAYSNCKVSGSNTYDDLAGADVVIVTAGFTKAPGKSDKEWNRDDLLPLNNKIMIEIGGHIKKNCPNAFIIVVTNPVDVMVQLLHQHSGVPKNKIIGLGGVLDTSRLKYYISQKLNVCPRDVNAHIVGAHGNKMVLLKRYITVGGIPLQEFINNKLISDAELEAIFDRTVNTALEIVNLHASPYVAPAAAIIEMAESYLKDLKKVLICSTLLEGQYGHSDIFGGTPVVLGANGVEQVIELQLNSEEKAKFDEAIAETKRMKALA
The nature of assay [4]: inhibition of 3D7 malaria parasite growth – strain 3D7 (AID 2306).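 Further: 0% = DMSO wells and 100% = chloroquine plus artemisinin control wells.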 Particulars: P. falciparum 3D7 erythrocytic growth, LDH absorbance, 72 h; at 2 µM; stronger effect = higher value.
Assay [5] deals with Calcium-dependent protein kinase 1 (Plasmodium falciparum (isolate 3D7)) (UniProt P62344). In words: PfCDPK1 kinase inhibitors, biochemical, TCAMS library (AID 1159585; cut-off not given, nearly all actives have IC50 up to about 0.98 µM;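 further: inhibitors leave more ATP so luminescence rises with inhibition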). Conditions: recombinant PfCDPK1, Kinase-Glo ATP depletion luminescence.
Chain of Calcium-dependent protein kinase 1 (Plasmodium falciparum (isolate 3D7)) (P62344 whole entry, looked up): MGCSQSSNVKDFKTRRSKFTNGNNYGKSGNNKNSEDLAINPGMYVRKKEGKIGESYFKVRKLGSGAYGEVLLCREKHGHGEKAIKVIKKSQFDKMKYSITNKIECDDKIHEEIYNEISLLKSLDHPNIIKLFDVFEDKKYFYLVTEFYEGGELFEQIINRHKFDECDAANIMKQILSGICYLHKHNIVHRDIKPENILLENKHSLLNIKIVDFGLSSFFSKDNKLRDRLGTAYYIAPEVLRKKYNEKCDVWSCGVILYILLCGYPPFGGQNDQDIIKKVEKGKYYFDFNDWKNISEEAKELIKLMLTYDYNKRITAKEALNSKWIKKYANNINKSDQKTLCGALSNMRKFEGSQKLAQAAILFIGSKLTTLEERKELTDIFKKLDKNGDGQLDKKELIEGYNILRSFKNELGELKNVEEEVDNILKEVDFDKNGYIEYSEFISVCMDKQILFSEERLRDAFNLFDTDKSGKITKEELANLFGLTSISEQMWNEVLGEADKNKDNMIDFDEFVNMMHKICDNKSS
The target in assay [6] is Plasmodium falciparum protein kinase 6 (PK6, PF3D7_1337100) (UniProt Q8IDW1). The assay is described as follows: PfPK6 kinase inhibitors, biochemical, TCAMS library (AID 1159586). Particulars: recombinant PfPK6, Kinase-Glo ATP depletion luminescence.
Chain of Plasmodium falciparum protein kinase 6 (PK6, PF3D7_1337100) (Q8IDW1 1-305): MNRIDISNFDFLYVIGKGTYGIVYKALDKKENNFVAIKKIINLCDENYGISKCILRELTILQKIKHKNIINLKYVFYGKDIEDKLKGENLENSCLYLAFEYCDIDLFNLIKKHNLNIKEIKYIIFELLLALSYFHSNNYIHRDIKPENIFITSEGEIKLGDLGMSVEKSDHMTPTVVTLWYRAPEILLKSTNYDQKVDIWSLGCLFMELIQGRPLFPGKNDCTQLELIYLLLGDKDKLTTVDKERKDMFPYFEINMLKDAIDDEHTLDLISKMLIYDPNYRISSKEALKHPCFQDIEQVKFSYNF
For assay [7], the target named is Protein kinase 7 (PK7), Plasmodium falciparum 3D7 (PF3D7_0213400) (UniProt Q7YTF7). The assay is described as follows: inhibition of Plasmodium PK7 catalytic activity – biochemical, TCAMS antimalarial set, Kinase-Glo luminescence (AID 1159587). Particulars: recombinant PfPK7, Kinase-Glo ATP depletion luminescence.
Chain of Protein kinase 7 (PK7), Plasmodium falciparum 3D7 (PF3D7_0213400) (Q7YTF7 1-343): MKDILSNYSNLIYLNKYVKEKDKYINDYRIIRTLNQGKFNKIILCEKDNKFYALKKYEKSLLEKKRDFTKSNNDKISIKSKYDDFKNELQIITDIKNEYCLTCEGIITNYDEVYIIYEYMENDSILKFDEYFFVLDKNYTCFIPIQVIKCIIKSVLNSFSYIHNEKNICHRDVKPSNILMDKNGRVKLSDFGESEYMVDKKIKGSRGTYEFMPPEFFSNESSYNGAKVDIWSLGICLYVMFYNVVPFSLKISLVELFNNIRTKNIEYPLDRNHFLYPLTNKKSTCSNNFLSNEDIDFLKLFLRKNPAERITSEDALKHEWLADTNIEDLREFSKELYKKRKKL
For assay [8], the target named is Calcium-dependent protein kinase 4 (Plasmodium falciparum (isolate 3D7)) (UniProt Q8IBS5). In words: PfCDPK4 kinase inhibitors, biochemical, TCAMS library (AID 1159588; cut-off not given, nearly all actives have IC50 up to about 0.91 µM). Particulars: recombinant PfCDPK4, Kinase-Glo ATP depletion luminescence.
Chain of Calcium-dependent protein kinase 4 (Plasmodium falciparum (isolate 3D7)) (Q8IBS5 whole entry, looked up): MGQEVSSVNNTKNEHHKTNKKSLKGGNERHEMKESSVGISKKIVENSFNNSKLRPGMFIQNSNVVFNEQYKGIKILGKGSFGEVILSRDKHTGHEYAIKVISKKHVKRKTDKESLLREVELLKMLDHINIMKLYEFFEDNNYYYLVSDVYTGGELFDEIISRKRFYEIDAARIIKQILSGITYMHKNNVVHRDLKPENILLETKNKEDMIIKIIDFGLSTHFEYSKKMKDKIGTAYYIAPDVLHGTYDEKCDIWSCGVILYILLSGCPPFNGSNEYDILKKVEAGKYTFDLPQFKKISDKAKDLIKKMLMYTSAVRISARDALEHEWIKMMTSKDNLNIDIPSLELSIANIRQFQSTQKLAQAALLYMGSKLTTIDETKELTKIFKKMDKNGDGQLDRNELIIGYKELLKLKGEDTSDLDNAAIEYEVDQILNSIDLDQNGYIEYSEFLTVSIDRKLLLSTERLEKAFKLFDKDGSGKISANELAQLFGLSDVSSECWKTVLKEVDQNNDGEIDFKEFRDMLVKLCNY

A number with no mark means an inactive call. For some of these results: Results with a measured potency or affinity are listed apart. Calls of active or inactive are those of the source. Unless noted, how the calls were made is not given here.

For the molecule `O=C(N[C@@H](Cc1ccccc1)C(=O)NCc1cccc2ccccc12)c1ccc(O)c(-c2ccc(Cl)c(Cl)c2)c1`, the growth inhibition in assay [1] was 97% (active); in assay [4], 101% (active). Further, the inhibition in assay [2] was -6%; in assay [3], 4%. For the same molecule, the result in assay [5], in assay [6], in assay [7] and in assay [8] was inactive.

Turning to `Cc1cc(F)ccc1N(c1nc(-c2cc(Cl)ccc2Cl)cs1)C1CCNC1` (stereo not given), the growth inhibition was 3% in assay [1] and 99% (active) in assay [4]. In addition, the inhibition in assay [2] was 19%; in assay [3], 0%. For the same molecule, the result in assay [5], in assay [6], in assay [7] and in assay [8] was inactive.

Take `O=S(=O)(Nc1ccc(CCN2CCC(N3CCCCC3)CC2)cc1)c1cccc2cccnc12`: the growth inhibition in assay [1] is 45%; in assay [4], 101% (active). The inhibition is 14% in assay [2] and -3% in assay [3]. Also, the outcome in assay [5], in assay [6], in assay [7] and in assay [8] was inactive.

Turning to `CC(C)c1cc2c(ccc3nc(N)nc(N)c32)[nH]1`, the growth inhibition was 4% in assay [1] and 93% (active) in assay [4]. The inhibition in assay [2] was 49%; in assay [3] it was 2%. The outcome in assay [5], in assay [6], in assay [7] and in assay [8] was inactive.

Take `CCOc1c(CNCCCCCCNCc2ccc3ccccc3c2OCC)ccc2ccccc12`: the growth inhibition was 78% (active) in assay [1] and 99% (active) in assay [4]. The inhibition in assay [2] was 100% (active); in assay [3], 6%. The result in assay [5], in assay [6], in assay [7] and in assay [8] was inactive.

As for `CCN(CCC1(c2ccc(Cl)c(Cl)c2)CN(C(=O)c2cc(OC)c(OC)c(OC)c2)CCO1)[C@@H]1C[C@@H]2c3ccccc3C[C@@H]21` (stereo not given in full), the growth inhibition in assay [1] is 65% (active); in assay [4] it was 80% (active). Besides, the inhibition in assay [2] is 26%; in assay [3], -4%. Moreover, the result in assay [5], in assay [6], in assay [7] and in assay [8] was inactive.

In the case of `CC(=O)Oc1cc(C)ccc1C1CCN(CCCCNC(=O)c2ccc(NC(=O)c3ccc(Cl)cc3)cc2)CC1`, the growth inhibition is 57% (active) in assay [1] and 100% (active) in assay [4]. For the same molecule, the inhibition in assay [2] is 12%; in assay [3] it was -5%. The outcome in assay [5], in assay [6], in assay [7] and in assay [8] was inactive.

Consider `CCN(CC)CCN(Cc1ccc(-c2ccc(C(F)(F)F)cc2)cc1)C(=O)Cn1c(CCc2ccc(F)c(C#N)c2)nc(=O)c2ccccc21`, for which the results for the growth inhibition in assay [1] and in assay [4] were 55% (active) and 98% (active), respectively. Also, the inhibition is 18% in assay [2] and -2% in assay [3]. Further, the result in assay [5], in assay [6], in assay [7] and in assay [8] was inactive.

As to `CN1CCN(CCCN(Cc2csc(-c3ccc(CNCc4ccccc4)cc3)n2)C(=O)Nc2cccc(Cl)c2)CC1`, the figures for the growth inhibition in assay [1] and in assay [4] were 67% (active) and 102% (active), respectively. Also, the figures for the inhibition in assay [2] and in assay [3] were 32% and -5%, respectively. Also, the result in assay [5], in assay [6], in assay [7] and in assay [8] was inactive.

For `CCc1c(C)nc(-n2nc(C)cc2NC(=O)c2ccc(OC)cc2OC)[nH]c1=O`, the results for the growth inhibition in assay [1] and in assay [4] were 57% (active) and 96% (active), respectively. Besides, the inhibition was 42% in assay [2] and 1% in assay [3]. Moreover, the outcome in assay [5], in assay [6], in assay [7] and in assay [8] was inactive.

In the case of `OCCCCCCNc1nc(NCc2ccccc2-c2ccc(C(F)(F)F)cc2)nc(N2CCNCC2)n1`, the growth inhibition in assay [1] is 16%; in assay [4] it was 89% (active). Further, the figures for the inhibition in assay [2] and in assay [3] were 13% and 2%, respectively. Further, the outcome in assay [5], in assay [6], in assay [7] and in assay [8] was inactive.

As to `Nc1nc(N)c2c3c(cnc2n1)CCCC3`, the growth inhibition in assay [1] was -4%; in assay [4], 95% (active). Also, the inhibition is 61% (active) in assay [2] and -4% in assay [3]. In addition, the result in assay [5], in assay [6], in assay [7] and in assay [8] was inactive.

Take `COc1cc(C(=O)Nc2ccc3nc(N4CCN(C)CC4)cc(C)c3c2)cc(OC)c1OC`: the values for the growth inhibition in assay [1] and in assay [4] were 79% (active) and 102% (active), respectively. For the same molecule, the inhibition was 18% in assay [2] and -6% in assay [3]. For the same molecule, the outcome in assay [5], in assay [6], in assay [7] and in assay [8] was inactive.

`COc1ccc2c(NN=Cc3cccc(C)n3)ccnc2c1`: the growth inhibition in assay [1] is 51% (active); in assay [4], 96% (active). Besides, the values for the inhibition in assay [2] and in assay [3] were -12% and 3%, respectively. In addition, the outcome in assay [5], in assay [6], in assay [7] and in assay [8] was inactive.

Turning to `CC(C)CNCc1cccc(-c2ccc(CN(CCCN3CCN(C)CC3)C(=O)/C=C/c3ccccc3)cc2)c1`, the growth inhibition in assay [1] is 90% (active); in assay [4], 92% (active). The inhibition is 48% in assay [2] and -2% in assay [3]. The outcome in assay [5], in assay [6], in assay [7] and in assay [8] was inactive.

On to `Nc1cccc(CNCc2cccc(-c3cccc(-c4nc5ccccc5[nH]4)c3)c2)c1`, for which the growth inhibition in assay [1] was 84% (active); in assay [4], 101% (active). Moreover, the results for the inhibition in assay [2] and in assay [3] were 1% and -7%, respectively. Besides, the result in assay [5], in assay [6], in assay [7] and in assay [8] was inactive.

In the case of `O=C(Nc1cccc(CN2CCCN(Cc3cccc(F)c3)CC2)c1)c1ccc(Cl)c(Cl)c1`, the growth inhibition in assay [1] was 6%; in assay [4] it was 85% (active). Further, the values for the inhibition in assay [2] and in assay [3] were 28% and -1%, respectively. Moreover, the outcome in assay [5], in assay [6], in assay [7] and in assay [8] was inactive.

As for `CCCCCCCCn1c2c(c(=N)c3c1CCC3)CCC2`, the growth inhibition in assay [1] is 93% (active); in assay [4], 99% (active). Also, the inhibition in assay [2] was 47%; in assay [3] it was -5%. Besides, the outcome in assay [5], in assay [6], in assay [7] and in assay [8] was inactive.

For the molecule `N#Cc1ccc2nc(-c3cc(-c4cccc(F)c4)cnc3N)[nH]c2c1`, the figures for the growth inhibition in assay [1] and in assay [4] were 93% (active) and 100% (active), respectively. Besides, the inhibition in assay [2] is 46%; in assay [3], 5%. For the same molecule, the result in assay [5], in assay [6], in assay [7] and in assay [8] was inactive.

On to `COC(=O)c1cccc(CNCc2cccc(-c3ccc(-c4nc5c(C)cccc5[nH]4)cc3)c2)c1`, for which the growth inhibition is 52% (active) in assay [1] and 102% (active) in assay [4]. In addition, the inhibition is 3% in assay [2] and 2% in assay [3]. Also, the outcome in assay [5], in assay [6], in assay [7] and in assay [8] was inactive.
